What all share (assay): DAPPL (digital affinity profiling via proximity ligation, sequencing); 10 mM Tris-HCl pH 7.5, 50 mM NaCl, 1 mM DTT, 4% glycerol, room temperature, 30 min; GST-TFs on glutathione beads, 16-mer random dsDNA library, 0.1% formaldehyde crosslink after washing; high values mean tight binding
Holding throughout (conditions): protein: recombinant; tags: N-terminal GST; dsDNA, one strand shown

One assay deals with T1, ELK1 (Homo sapiens, UniProt P19419 1-428).
T1 sequence: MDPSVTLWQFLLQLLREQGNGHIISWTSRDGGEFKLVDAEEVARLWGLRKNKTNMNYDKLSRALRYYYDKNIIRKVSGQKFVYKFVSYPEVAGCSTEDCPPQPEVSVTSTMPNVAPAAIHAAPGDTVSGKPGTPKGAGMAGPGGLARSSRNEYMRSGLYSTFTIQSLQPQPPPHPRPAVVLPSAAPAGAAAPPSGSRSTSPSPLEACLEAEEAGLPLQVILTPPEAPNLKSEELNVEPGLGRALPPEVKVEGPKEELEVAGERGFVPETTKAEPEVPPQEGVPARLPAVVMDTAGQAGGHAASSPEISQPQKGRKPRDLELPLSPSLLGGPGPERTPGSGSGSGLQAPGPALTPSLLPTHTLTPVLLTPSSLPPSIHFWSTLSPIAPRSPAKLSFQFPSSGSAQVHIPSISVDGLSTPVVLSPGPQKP
The essentials:
(§1)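 Binding signal is each hexamer's read frequency for a factor divided by its frequency in the tag-only sample. The factors were GST-fused human transcription factors from yeast, captured on glutathione beads, DNA-barcoded and pooled with that sample. Pools were incubated with 200 nmole of a random double-stranded 16-mer DNA library in Tris/NaCl/DTT/glycerol buffer at room temperature for 30 min, then washed, crosslinked with 0.1% formaldehyde, proximity-ligated with BsaI/T4 ligase (1 h, 37 °C), PCR-amplified and sequenced on an Illumina NextSeq500.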

In another assay the target is T2, GABPA (Homo sapiens, UniProt Q06546 1-454).
T2 sequence: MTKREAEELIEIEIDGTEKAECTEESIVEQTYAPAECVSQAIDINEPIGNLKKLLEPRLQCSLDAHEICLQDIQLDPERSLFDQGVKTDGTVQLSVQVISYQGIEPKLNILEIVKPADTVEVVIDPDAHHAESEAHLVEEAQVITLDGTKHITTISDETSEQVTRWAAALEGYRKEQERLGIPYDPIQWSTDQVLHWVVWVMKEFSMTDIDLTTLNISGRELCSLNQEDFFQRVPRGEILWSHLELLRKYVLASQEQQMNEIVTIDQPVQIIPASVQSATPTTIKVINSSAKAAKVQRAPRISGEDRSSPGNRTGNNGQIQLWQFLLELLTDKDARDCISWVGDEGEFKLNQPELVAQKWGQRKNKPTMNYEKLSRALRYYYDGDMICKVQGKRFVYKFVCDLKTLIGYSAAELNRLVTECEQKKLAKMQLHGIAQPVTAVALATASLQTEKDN
The method in brief:
as §1

A further assay addresses T3, ERG (Homo sapiens, UniProt P11308 1-479).
T3 sequence: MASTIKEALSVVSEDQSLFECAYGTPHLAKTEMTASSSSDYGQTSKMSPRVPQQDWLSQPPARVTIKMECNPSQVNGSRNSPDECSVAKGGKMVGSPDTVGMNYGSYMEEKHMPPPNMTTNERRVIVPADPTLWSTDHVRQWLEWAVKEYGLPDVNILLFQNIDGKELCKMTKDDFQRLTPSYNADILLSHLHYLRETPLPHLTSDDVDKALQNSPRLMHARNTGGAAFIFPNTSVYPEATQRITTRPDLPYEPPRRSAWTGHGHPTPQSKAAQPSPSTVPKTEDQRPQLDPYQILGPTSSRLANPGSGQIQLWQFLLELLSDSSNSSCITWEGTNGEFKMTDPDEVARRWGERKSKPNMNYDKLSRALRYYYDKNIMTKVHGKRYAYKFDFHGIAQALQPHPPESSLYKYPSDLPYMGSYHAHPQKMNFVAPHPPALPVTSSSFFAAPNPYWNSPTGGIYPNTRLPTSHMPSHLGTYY
The method in brief:
as §1

The target of the next assay is ELF1 (Homo sapiens, UniProt P32519 1-619). The method in brief:
as §1

In a further assay the target is T4, EHF (Homo sapiens, UniProt Q9NZC4 1-300).
T4 sequence: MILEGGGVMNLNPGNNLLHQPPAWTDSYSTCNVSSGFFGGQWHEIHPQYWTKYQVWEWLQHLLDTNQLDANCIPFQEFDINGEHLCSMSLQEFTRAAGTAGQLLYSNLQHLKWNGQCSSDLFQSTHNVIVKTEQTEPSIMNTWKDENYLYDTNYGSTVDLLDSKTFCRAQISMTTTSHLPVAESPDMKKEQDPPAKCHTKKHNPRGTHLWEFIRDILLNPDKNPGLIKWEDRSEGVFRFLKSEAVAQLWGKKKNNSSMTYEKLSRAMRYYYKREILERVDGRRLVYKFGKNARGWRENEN
The essentials: as §1

The next assay addresses SPI1 (Homo sapiens, UniProt P17947 1-270). The method in brief:
as §1

The target of the next assay is SPIB (Homo sapiens, UniProt Q01892 1-262). The essentials: as §1
Sequence of SPIB (Q01892 whole entry): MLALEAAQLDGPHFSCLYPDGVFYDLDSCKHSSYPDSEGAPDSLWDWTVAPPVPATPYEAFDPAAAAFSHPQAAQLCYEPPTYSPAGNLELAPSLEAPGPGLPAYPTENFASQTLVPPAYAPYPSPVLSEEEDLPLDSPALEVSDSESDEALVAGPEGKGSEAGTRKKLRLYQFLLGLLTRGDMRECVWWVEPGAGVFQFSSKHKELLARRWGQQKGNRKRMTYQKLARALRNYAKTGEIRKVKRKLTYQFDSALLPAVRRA
In another assay the target is T5, FEV (Homo sapiens, UniProt Q99581 1-238).
T5 sequence: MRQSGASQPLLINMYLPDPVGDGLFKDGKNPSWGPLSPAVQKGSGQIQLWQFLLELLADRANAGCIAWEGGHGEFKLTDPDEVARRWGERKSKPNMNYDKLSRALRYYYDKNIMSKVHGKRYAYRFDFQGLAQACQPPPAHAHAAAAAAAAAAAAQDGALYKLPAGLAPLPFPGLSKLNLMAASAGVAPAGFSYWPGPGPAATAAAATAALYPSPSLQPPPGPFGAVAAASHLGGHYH
The essentials: as §1

In a further assay the target is ETV5 (Homo sapiens, UniProt P41161 1-510). The essentials:
as §1

A further assay deals with ELF4 (Homo sapiens, UniProt Q99607 1-663). The method in brief: as §1
Sequence of ELF4 (Q99607 whole entry): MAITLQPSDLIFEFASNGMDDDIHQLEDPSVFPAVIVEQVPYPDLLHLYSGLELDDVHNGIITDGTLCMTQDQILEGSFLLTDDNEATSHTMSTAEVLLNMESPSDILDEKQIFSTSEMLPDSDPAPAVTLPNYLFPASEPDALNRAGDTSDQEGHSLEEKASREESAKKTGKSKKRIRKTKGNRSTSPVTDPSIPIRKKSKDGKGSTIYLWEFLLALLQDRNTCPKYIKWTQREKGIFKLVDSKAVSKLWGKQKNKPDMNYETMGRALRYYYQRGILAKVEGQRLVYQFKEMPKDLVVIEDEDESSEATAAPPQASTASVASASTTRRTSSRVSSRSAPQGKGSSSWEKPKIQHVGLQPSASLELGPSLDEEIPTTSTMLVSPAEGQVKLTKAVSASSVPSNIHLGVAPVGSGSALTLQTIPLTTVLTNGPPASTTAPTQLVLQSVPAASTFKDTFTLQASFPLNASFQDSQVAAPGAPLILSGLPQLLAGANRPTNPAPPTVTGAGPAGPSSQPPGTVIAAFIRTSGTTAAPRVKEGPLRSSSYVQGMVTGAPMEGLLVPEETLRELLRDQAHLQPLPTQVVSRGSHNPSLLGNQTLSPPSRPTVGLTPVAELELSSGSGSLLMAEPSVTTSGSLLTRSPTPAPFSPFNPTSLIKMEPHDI
In the next assay the target is T6, ELK4 (Homo sapiens, UniProt P28324-2 1-405).
T6 sequence: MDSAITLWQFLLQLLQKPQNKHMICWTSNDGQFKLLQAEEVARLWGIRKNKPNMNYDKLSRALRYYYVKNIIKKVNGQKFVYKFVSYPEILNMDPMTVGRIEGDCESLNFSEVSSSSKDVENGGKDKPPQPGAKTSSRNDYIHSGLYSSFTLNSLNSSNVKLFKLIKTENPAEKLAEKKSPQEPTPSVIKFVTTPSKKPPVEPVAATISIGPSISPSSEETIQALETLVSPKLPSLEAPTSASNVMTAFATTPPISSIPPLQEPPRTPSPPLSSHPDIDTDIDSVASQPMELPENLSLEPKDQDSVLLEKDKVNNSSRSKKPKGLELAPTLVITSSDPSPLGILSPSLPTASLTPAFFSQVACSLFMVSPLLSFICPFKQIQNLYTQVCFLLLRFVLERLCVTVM
The essentials:
as §1

The next assay deals with T7, ETV2 (Homo sapiens, UniProt O00321 1-342).
T7 sequence: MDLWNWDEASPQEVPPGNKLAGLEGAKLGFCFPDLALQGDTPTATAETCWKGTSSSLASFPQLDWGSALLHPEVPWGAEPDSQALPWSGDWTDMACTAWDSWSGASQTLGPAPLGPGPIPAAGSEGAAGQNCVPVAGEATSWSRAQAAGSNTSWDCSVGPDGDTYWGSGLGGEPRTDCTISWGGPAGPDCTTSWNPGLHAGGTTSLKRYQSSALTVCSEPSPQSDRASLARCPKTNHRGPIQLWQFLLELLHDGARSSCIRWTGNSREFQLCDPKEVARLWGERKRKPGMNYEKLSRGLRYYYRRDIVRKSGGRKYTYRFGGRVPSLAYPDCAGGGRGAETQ
The method in brief: as §1

The target of a further assay is T8, ELF3 (Homo sapiens, UniProt P78545 1-371).
T8 sequence: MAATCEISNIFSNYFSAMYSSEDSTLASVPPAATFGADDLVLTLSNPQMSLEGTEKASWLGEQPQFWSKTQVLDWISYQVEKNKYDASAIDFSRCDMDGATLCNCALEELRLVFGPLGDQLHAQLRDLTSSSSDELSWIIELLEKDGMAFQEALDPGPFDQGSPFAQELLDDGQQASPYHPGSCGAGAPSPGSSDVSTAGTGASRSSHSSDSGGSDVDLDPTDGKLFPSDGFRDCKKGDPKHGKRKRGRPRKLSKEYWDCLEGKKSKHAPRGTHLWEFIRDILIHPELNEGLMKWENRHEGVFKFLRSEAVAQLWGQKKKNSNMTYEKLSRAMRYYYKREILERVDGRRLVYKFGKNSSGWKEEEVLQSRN
The essentials:
as §1

The target of another assay is ETV1 (Homo sapiens, UniProt P50549 1-477). The essentials:
as §1

Another assay deals with T9, ERF (Homo sapiens, UniProt P50548 1-548).
T9 sequence: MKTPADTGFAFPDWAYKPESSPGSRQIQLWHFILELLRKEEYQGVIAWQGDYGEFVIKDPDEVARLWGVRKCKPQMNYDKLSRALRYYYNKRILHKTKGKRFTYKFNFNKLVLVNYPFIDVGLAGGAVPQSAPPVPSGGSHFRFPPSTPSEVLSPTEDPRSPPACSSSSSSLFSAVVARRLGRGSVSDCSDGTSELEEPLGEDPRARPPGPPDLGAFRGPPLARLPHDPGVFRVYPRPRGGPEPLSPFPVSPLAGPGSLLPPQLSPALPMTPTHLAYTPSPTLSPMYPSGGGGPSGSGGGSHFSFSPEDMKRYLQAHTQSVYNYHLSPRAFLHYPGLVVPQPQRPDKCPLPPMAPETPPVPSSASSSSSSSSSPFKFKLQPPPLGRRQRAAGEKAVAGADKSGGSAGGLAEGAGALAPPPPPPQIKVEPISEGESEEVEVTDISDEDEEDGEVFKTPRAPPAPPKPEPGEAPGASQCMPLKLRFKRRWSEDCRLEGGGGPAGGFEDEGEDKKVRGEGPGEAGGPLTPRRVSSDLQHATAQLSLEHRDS
The method in brief:
as §1

In a further assay the target is T10, ETV3L (Homo sapiens, UniProt Q6ZN32 1-361).
T10 sequence: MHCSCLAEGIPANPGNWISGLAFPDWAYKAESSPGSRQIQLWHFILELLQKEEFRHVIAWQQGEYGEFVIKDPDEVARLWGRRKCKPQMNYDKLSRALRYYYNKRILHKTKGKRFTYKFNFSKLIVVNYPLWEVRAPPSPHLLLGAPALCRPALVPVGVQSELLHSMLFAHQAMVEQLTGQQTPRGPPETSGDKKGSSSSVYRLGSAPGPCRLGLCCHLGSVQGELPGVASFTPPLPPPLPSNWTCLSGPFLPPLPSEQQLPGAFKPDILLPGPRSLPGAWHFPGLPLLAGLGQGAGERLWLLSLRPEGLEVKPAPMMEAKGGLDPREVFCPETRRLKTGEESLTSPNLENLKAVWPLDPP
The method in brief: as §1

A further assay deals with T11, ETS2 (Homo sapiens, UniProt P15036 1-469).
T11 sequence: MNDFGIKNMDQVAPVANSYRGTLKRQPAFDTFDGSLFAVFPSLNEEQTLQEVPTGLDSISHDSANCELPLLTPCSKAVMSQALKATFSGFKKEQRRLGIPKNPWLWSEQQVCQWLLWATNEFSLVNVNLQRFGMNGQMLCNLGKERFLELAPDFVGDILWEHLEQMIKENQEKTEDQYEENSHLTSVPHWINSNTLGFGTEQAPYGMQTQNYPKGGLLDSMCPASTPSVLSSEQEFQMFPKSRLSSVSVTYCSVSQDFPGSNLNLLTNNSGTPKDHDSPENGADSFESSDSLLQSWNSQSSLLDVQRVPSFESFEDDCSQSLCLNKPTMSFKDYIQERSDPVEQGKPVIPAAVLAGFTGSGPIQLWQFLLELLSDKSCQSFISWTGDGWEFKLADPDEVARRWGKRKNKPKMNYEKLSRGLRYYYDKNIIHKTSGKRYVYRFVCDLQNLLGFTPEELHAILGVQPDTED
The essentials: as §1

Another assay deals with T12, ETV7 (Homo sapiens, UniProt Q9Y603 1-341).
T12 sequence: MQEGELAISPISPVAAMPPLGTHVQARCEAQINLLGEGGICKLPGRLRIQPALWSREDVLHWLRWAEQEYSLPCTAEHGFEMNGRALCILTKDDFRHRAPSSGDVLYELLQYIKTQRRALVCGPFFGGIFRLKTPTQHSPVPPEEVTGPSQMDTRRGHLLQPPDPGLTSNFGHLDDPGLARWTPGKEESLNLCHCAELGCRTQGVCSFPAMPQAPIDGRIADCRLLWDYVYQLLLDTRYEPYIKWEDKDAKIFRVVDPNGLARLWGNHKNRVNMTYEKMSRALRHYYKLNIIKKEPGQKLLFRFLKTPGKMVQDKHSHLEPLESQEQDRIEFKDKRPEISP
The essentials: as §1

In the next assay the target is T13, ETV3 (Homo sapiens, UniProt P41162-2 1-143).
T13 sequence: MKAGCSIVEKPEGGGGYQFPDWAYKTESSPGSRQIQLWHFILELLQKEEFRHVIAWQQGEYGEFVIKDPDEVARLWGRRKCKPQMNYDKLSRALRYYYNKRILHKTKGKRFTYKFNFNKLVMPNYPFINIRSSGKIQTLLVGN
The essentials:
as §1

In another assay the target is ETV6 (Homo sapiens, UniProt P41212 1-452). The essentials:
as §1

From paper PMC7862700, “An all-to-all approach to the identification of sequence-specific readers for epigenetic DNA modifications on cytosine” come the findings set out here.

Sequence of ETV6 (P41212 whole entry): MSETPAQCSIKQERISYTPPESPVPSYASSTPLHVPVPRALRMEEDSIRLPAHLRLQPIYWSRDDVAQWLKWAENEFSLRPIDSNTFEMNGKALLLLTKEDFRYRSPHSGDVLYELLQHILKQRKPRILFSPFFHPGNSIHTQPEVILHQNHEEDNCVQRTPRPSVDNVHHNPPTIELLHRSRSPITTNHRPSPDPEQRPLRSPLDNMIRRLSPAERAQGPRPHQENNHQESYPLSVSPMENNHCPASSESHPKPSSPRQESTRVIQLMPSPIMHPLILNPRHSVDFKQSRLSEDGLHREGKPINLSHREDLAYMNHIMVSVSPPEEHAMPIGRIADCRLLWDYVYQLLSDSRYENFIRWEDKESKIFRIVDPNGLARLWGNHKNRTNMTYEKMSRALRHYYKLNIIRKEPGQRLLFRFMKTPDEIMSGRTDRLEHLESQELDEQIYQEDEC
Sequence of ELF1 (P32519 whole entry): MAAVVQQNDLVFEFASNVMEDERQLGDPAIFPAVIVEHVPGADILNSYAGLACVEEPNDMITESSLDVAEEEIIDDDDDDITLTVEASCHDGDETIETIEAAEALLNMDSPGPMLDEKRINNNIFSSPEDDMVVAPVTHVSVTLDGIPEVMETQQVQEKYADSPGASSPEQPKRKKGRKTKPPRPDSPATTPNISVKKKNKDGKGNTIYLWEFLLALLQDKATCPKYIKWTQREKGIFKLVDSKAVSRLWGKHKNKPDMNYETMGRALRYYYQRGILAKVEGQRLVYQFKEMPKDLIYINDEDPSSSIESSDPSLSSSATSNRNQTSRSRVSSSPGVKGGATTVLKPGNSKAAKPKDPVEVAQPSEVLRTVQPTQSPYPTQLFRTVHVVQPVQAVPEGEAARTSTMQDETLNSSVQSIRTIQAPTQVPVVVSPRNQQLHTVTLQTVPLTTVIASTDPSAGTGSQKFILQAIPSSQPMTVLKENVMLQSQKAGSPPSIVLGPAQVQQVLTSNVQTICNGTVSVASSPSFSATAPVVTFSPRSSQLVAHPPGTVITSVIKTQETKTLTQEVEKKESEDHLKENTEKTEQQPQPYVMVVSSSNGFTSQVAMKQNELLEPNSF
Sequence of ETV5 (P41161 whole entry): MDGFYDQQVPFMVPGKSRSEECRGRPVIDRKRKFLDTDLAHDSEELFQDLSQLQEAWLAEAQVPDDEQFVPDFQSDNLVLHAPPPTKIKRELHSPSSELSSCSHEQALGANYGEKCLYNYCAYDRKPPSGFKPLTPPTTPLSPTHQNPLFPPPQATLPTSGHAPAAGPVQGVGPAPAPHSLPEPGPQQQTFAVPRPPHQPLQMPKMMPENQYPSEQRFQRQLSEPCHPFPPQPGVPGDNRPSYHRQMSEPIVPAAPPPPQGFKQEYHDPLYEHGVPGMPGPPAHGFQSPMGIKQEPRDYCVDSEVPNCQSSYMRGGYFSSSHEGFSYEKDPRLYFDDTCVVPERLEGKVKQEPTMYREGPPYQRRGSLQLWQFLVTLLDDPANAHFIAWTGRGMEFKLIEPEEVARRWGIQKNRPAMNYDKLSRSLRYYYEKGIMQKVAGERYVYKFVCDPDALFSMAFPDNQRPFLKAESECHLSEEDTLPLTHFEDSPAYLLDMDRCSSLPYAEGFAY
Sequence of ETV1 (P50549 whole entry): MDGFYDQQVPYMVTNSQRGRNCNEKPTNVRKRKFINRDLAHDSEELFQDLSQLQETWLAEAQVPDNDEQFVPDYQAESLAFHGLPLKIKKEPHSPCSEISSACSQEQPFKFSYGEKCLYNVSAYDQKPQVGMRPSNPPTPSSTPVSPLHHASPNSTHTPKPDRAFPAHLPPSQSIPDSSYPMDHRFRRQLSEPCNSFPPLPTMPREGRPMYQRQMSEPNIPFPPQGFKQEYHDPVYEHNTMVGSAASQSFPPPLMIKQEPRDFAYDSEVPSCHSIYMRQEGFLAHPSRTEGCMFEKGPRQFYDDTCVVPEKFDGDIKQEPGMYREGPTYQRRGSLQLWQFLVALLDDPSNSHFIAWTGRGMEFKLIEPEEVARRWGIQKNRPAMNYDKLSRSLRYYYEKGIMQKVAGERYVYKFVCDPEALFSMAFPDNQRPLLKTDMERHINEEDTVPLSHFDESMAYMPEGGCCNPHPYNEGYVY

As to GGTAAA, the binding signal with ELK1 is 1.1 fold enrichment (6-mer frequency, TF over GST control); in the assay with GABPA, 1.07 fold enrichment (6-mer frequency, TF over GST control); with ERG, 1.04 fold enrichment (6-mer frequency, TF over GST control); in the assay with ELF1, 1.08 fold enrichment (6-mer frequency, TF over GST control); with EHF it was 1.05 fold enrichment (6-mer frequency, TF over GST control); in the assay with SPI1, 1.04 fold enrichment (6-mer frequency, TF over GST control). Moreover, the binding signal with SPIB is 1.08 fold enrichment (6-mer frequency, TF over GST control); with FEV, 1.02 fold enrichment (6-mer frequency, TF over GST control); with ETV5, 1.06 fold enrichment (6-mer frequency, TF over GST control); with ELF4 it was 1.04 fold enrichment (6-mer frequency, TF over GST control); with ELK4, 1.11 fold enrichment (6-mer frequency, TF over GST control); with ETV2 it was 1.03 fold enrichment (6-mer frequency, TF over GST control). The binding signal with ELF3 is 1.13 fold enrichment (6-mer frequency, TF over GST control); in the assay with ETV1, 1.08 fold enrichment (6-mer frequency, TF over GST control); with ERF it was 1.01 fold enrichment (6-mer frequency, TF over GST control); with ETV3L, 1 fold enrichment (6-mer frequency, TF over GST control); in the assay with ETS2, 1.1 fold enrichment (6-mer frequency, TF over GST control); with ETV7, 1.12 fold enrichment (6-mer frequency, TF over GST control). The binding signal with ETV3 is 1.06 fold enrichment (6-mer frequency, TF over GST control); with ETV6, 1.07 fold enrichment (6-mer frequency, TF over GST control).
